This is an account of results in PubChem BioAssay (NCATS).

Inconclusive results are not listed. The source made the active and inactive calls. The call rests on the fitted dose curve; in most records, active means well fitted inhibition curve with a large enough effect; inconclusive means small, poorly fitted or top-dose-only effect; inactive means flat fitted curve, though single readings scatter.
On the % scale 0 is the no-effect control and ±100 the full control effect; potency means the concentration at half of the fitted maximal effect.

Chain of Calcium and integrin-binding protein 1 (Homo sapiens) (Q99828 whole entry, looked up): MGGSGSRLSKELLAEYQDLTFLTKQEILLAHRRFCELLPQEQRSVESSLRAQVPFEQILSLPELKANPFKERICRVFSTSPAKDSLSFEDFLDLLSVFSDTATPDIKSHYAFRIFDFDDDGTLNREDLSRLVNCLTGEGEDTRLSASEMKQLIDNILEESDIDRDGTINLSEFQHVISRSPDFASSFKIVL

For the assay, the target named is Calcium and integrin-binding protein 1 (Homo sapiens) (UniProt Q99828). As to the kind of experiment: Primary qHTS for Identification of Calcium Integrin Binding Protein 1 (CIB1) Competitor (AID 1508620).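 On activity change, negative = inhibition: GST tagged CIB1 binding a fluorescein labelled alphaIIb integrin peptide tracer; top concentration of the series differs between compounds.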 The settings on record: CIB1-GST / FITC-alphaIIb peptide fluorescence polarization; series mostly up to 114 µM; activity change, negative = inhibition: at the top concentration. The method in brief:
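Fluorescence polarization competition: CIB1-GST (1 uM final) preincubated with compound 15 min at room temperature, then FITC-labeled alphaIIb peptide (100 nM final) added for another 15 min. Polarization read at Ex 480/Em 540.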
A general note: Quantitative high-throughput screening tests each substance at several concentrations.
Regarding `Cc1cccc(-c2[nH]ncc2-c2ccc(F)c(-c3cnn(CCO)c3)c2)n1`, the “activity change, negative = inhibition” value was 0.244% (inactive).

As for `O=S(=O)(Cc1ccccc1)Nc1ccc(-c2ccc3c(cnn3-c3ccc(F)cc3)c2)c(C(F)(F)F)c1`, the “activity change, negative = inhibition” value is 6.31% (inactive).

`CC(C)C[C@H](CO)Nc1nc(S[C@@H](C)c2ccccc2)nc2nc(N)sc12`: the “activity change, negative = inhibition” value is -9.64% (inactive).

With `CC1=CC2/C=C(\C)CCC(O)C(=O)C(O)CC(=O)C23C(=O)NC(CC(C)C)C3C1C` (centres undefined), the “activity change, negative = inhibition” value is -0.929% [at 57.7 µM] (inactive).

Take `CC(=O)c1ccc2c(c1)[C@H](NC(=O)c1ccc(F)c(Cl)c1)[C@H](O)C(C)(C)O2`: the “activity change, negative = inhibition” value was 3.37% (inactive).

Turning to `CCC(=C(c1ccc(OCCN2CCCC2)cc1)c1ccc(OCCN2CCCC2)cc1)c1ccccc1`, the “activity change, negative = inhibition” value was -0.885% (inactive).

For `C=C1C(=O)O[C@@H]2C[C@H](C)C3=CC(=O)[C@H](O)[C@@]3(C)C[C@H]12`, the “activity change, negative = inhibition” value is -8.48% (inactive).

As to `COc1ccccc1-c1ccc(-c2cn(C(=O)N3CCCCC3Cc3ccccc3)nn2)cc1` (centres undefined), the “activity change, negative = inhibition” value was 2.44% (inactive).

Take `COc1cc(C(N)=O)nc(-c2ccccn2)c1O`: the “activity change, negative = inhibition” value is -19.2% (inactive).

Take `CCN(CC)C(=O)C(c1ccccc1)N1CCN(c2ccc(NC(=O)c3ccccc3-c3cccnc3)cc2F)CC1` (centres undefined): the “activity change, negative = inhibition” value is 0.649% (inactive).

For `CC(=O)OCC(=O)[C@@]12O[C@@H]1C[C@H]1[C@@H]3CC=C4C[C@@H](O)CC[C@]4(C)[C@H]3CC[C@@]12C`, the “activity change, negative = inhibition” value is 0.604% (inactive).

As for `O=C(N[C@H]1CCN(C(=O)c2cc(C(F)(F)F)cc(C(F)(F)F)c2)[C@H](Cc2ccc(Cl)cc2)C1)c1ccnc2ccccc12`, the “activity change, negative = inhibition” value was 4.34% [at 57.7 µM] (inactive).

Take `CN(C)C(=O)Nc1cc(-c2ccccc2)ccc1N(C)C`: the “activity change, negative = inhibition” value was 2.74% (inactive).

Turning to `CC(=O)O[C@@H]1CC2C(C)(C)C(=O)C=C[C@]2(C)C2CC[C@@]3(C)[C@H](c4ccoc4)OC(=O)[C@H]4O[C@]43[C@@]21C` (some centres undefined), the “activity change, negative = inhibition” value is -6.99% [at 57.7 µM] (inactive).

In the case of `CN(C)c1ccnc2sc3c(=O)n(N4CCCCCC4)cnc3c12`, the “activity change, negative = inhibition” value is -3.42% (inactive).

For `O=C(Nc1ccc(Cl)cc1)Nc1cccc(-c2cccc(N3CCCC3)n2)c1`, the “activity change, negative = inhibition” value is 2.26% (inactive).

Consider `COc1cc(C(C)C)c(Oc2cnc(N)nc2N)cc1I`, for which the “activity change, negative = inhibition” value is 2.33% (inactive).

For the molecule `Cc1onc(-c2ccccc2)c1C(=O)N1CCN(c2ccc([N+](=O)[O-])cc2Cl)CC1`, the “activity change, negative = inhibition” value is -0.658% (inactive).

As for `COCC(c1ccc(C(F)(F)F)cc1)N1CCN(C2(C)CCN(C(=O)c3c(C)ncnc3C)CC2)CC1C` (centres undefined), the “activity change, negative = inhibition” value is 6.04% (inactive).

`CCCC(Nc1nc(-c2ccc(NC(=O)NCC)c(OC)c2)ncc1C)c1cccnc1` (centres undefined): the “activity change, negative = inhibition” value is -5.37% (inactive).

Regarding `CNc1nc(NCc2ccc(NS(C)(=O)=O)cc2Cl)cc(-c2ccccn2)n1`, the “activity change, negative = inhibition” value is -0.61% (inactive).

Turning to `CC1=CC2/C=C(\C)CCC(O)C/C=C/C(=O)OC23C(=O)NC(CC(C)C)C3C1C` (centres undefined), the “activity change, negative = inhibition” value was 5.55% [at 57.7 µM] (inactive).

As for `Cc1noc(C)c1-c1cc(O)cc(C(O)c2ccccc2)c1` (centres undefined), the “activity change, negative = inhibition” value was 3.28% (inactive).

For `C[C@@H](O[C@H]1OCCN(Cc2nn(P(=O)(O)O)c(=O)[nH]2)[C@H]1c1ccc(F)cc1)c1cc(C(F)(F)F)cc(C(F)(F)F)c1`, the “activity change, negative = inhibition” value is -0.816% [at 57.7 µM] (inactive).

On to `O=C(NNc1nc2cc(F)ccc2n2cccc12)c1cnccn1`, for which the “activity change, negative = inhibition” value was -7.76% (inactive).

On to `C=C1C(=O)OC2CC3(C)C(O)C(=O)C=C(C)C3CC12` (centres undefined), for which the “activity change, negative = inhibition” value is -7.88% (inactive).

For the molecule `O=C(NC1CCN(CCCCC2(C(=O)NCC(F)(F)F)c3ccccc3-c3ccccc32)CC1)c1ccccc1-c1ccc(C(F)(F)F)cc1`, the “activity change, negative = inhibition” value is -3.58% (inactive).

As to `COc1ccc(-c2csc(NC(=O)[C@H]3CCCCN3S(=O)(=O)c3ccc(C)cc3)n2)cc1`, the “activity change, negative = inhibition” value was 1.62% (inactive).

Take `C[C@H]1CC[C@@]2(OC1)O[C@H]1CC3C4CC[C@H]5C[C@@H](O)CC[C@]5(C)C4=CC(=O)[C@]3(C)[C@H]1[C@@H]2C` (some centres undefined): the “activity change, negative = inhibition” value is 3.35% [at 57.7 µM] (inactive).

For `CC1=CC2/C=C(\C)CCC3OC(C)(C)OC3CCC(=O)C23C(=O)NC(CC(C)C)C3C1C` (centres undefined), the “activity change, negative = inhibition” value is 2.58% [at 57.7 µM] (inactive).

Turning to `C=CC(C)(C)C12CC3C(=O)N4C(CC5(C(C)(C)C=C)c6ccccc6NC45)C(=O)N3C1Nc1ccccc12` (centres undefined), the “activity change, negative = inhibition” value was 1.8% [at 57.7 µM] (inactive).

As to `Cc1cc(C)c(-n2cc(C)c3c(Cl)nc(C)nc32)c(C)c1`, the “activity change, negative = inhibition” value is 1.67% (inactive).

Turning to `COC(=O)CC(O)CC(O)/C=C/c1c(C)ccc2c1C(OC(C)=O)CC(C)C2` (centres undefined), the “activity change, negative = inhibition” value was 5.49% [at 57.7 µM] (inactive).

Turning to `Cc1cc(F)ccc1-c1nc(NCCN=C(N)NC#N)nc2c1ccc(=O)n2-c1c(F)cccc1F`, the “activity change, negative = inhibition” value is 4.44% (inactive).

Regarding `C=C1C(=O)O[C@@H]2[C@H]1CCC(C)=C(CCC(=O)O)[C@@]2(C)O`, the “activity change, negative = inhibition” value was -4.13% (inactive).

On to `O=c1nc(-c2ccccn2)sc2ccccc12`, for which the Potency was 28.2 µM (active).

`COc1ccc([C@H](Cc2ccncc2)c2ccccc2)cc1OC1CCCC1`: the “activity change, negative = inhibition” value was 0.805% (inactive).

For the molecule `CCC(C)CNCC(=O)N1CCC2SC=CC2C1COc1cccc(C)c1` (centres undefined), the “activity change, negative = inhibition” value was -2.07% (inactive).

As to `COc1ccc(N2CCN(C(=O)c3cc4c(s3)-c3ccccc3S(=O)(=O)C4)CC2)cc1`, the “activity change, negative = inhibition” value is -0.539% (inactive).
